Source: PubChem BioAssay (National Center for Advancing Translational Sciences (NCATS))
A selection: hits, their analogues and other compounds. The true share with any hit is near 8.9%.
KB-V1 MDR tox – KB-V1 MDR subline cytotoxicity; KB-V1 MDR cells viability, CellTiter-Glo, 72 h; Potency, µM (top dose mostly 46.1 µM), hits mostly cytotoxic; 400,000 tested, 3.4% active; further: nearly all actives have a fitted effect of over 60% in size
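Cytotoxicity via CellTiter-Glo luminescence after 72 h compound exposure at 37 degrees C. Cells: drug-selected KB-V1 line, DMEM phenol-red free plus 10% FBS. Compounds tested at multiple concentrations; normalized data fitted to concentration-effect curves.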
D3 antag – antagonists of human D3 dopamine receptor. D3R cells, DiscoveRx beta-arrestin luminescence, antagonist mode; active compounds read low. max response, negative = inhibition, %. 360,000 tested, 2.5% active. AID 652054; in the data active means max response below about -50%; inconclusive means no clear call, values can overlap the other calls
Target sequence (P35462 whole entry, looked up): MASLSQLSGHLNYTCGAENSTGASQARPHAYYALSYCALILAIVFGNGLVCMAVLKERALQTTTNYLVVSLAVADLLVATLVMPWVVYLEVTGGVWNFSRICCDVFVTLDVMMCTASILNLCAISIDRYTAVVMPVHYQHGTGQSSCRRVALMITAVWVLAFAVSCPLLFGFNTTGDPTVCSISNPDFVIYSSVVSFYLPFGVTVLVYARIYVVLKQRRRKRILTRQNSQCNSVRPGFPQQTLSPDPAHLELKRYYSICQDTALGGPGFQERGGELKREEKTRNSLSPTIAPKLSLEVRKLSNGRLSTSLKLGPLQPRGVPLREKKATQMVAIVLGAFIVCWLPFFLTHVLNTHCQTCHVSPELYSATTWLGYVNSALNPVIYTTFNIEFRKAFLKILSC
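Cells expressing the human receptor were seeded at 1500 cells/well, incubated overnight at 37 degrees C in 5% CO2, then exposed to library compounds with dopamine controls for 90 minutes at 37 degrees C before luminescent detection.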
D3 ag – agonists of human D3 dopamine receptor; P35462; D3R DiscoveRx beta-arrestin cells, luminescence, 90 min; max activation, %; 410,000 tested, 0.58% active; in the data active means max activation above about 30%
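Agonist mode: compounds and dopamine controls were applied to plated cells for 90 min at 37 degrees C after an overnight attachment at 1500 cells/well. Luminescent read-out followed 30 - 60 minutes at room temperature with DiscoveRx detection reagent.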
SW480 rerep – DNA re-replication induction in SW480 cells. Potency, µM (series often up to 46.1 µM), usual class: activators. SW480 DNA re-replication, Hoechst DNA content imaging, 48 h. 340,000 tested, 1.8% active. AID 624297; further: nearly all actives have a fitted effect of over 55% in size
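Per well, 250 cells were exposed to pinned compound for 48 hr. Nuclear DNA was visualised with Hoechst (40 min, 37 C) and total object intensity recorded by fluorescence scanning.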
KB-3-1 tox – KB-3-1 parental cell cytotoxicity. 400,000 tested, 1.4% active. Potency, µM (titrated, usually from 46.1 µM), usual class: cytotoxic. KB-3-1 viability, CellTiter-Glo ATP luminescence, 72 h; further: nearly all actives have a fitted effect of over 60% in size
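Viability of parental KB-3-1 cells, measured by CellTiter-Glo luminescence, followed a 72 h incubation at 37 °C with pinned compounds in phenol-red-free DMEM containing 10% FBS.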
MCF10A rereplic – induces DNA re-replication in MCF 10a normal breast cells. MCF 10A DNA re-replication, Hoechst nuclear intensity, 48 h. Potency, µM (top dose mostly 46.1 µM), most hits filed as activators. 350,000 tested, 2.9% active; further: nearly all actives have a fitted effect of over 50% in size
A number is an active result; - = inactive; ? = inconclusive; . = no result shown. Unless noted, the call rests on the fitted dose curve; in most records, active means well fitted curve in the direction sought with a large enough effect; inconclusive means small, poorly fitted or top-dose-only effect, or another doubt; inactive means no such curve, though single readings can be large; an effect the other way counts as inactive or inconclusive.

SMILES	KB-V1 MDR tox	D3 antag	D3 ag	SW480 rerep	KB-3-1 tox	MCF10A rereplic
Cc1ccc(-c2cc(NC(=O)c3ccccc3Cl)on2)cc1	-	.	-	.	-	.
CCOC(=O)Cn1nc2oc(=O)c(CCN3CCN(c4ccccc4OC)CC3)c(C)c2c1C	?	-108	-	.	-	.
COc1ccc(OC)c(CN2CCN(S(=O)(=O)c3ccccc3)CC2)c1	-	-	-	-	-	-
CCOc1ccc(OCCC(=O)N(CC)CC(=O)Nc2ccccc2OC)cc1	-	-	31	-	-	-
CCN1CCc2c(sc(NC(=O)c3ccc(S(=O)(=O)N4CCCC4)cc3)c2C(=O)NC)C1	?	-	-	?	?	18.4µM
Cn1c(N)c(C(=O)COC(=O)c2ccccc2C(=O)c2ccc(Cl)c([N+](=O)[O-])c2)c(=O)n(C)c1=O	-	-97	-	?	?	12µM
CCc1nnc2c3ccccc3nc(N3CCN(c4cc(Cl)ccc4C)CC3)n12	-	.	-	.	-	.
OCCC1CN(Cc2cccc(C(F)(F)F)c2)CCN1Cc1ccccc1 (stereo not drawn)	?	-72	-	-	-	-
O=[N+]([O-])c1ccc(/C=N/N=C/c2ccc([N+](=O)[O-])o2)o1	8.2µM	-81	-	-	?	2.6µM
CCc1ccccc1NC(=O)c1ccc(F)c(S(=O)(=O)N2CCN(c3ccccc3OC)CC2)c1	.	.	-	.	.	.
COc1ccc(-n2nnc3c(=O)n(CC(=O)N4CCCc5ccccc54)cnc32)cc1	-	?	-	-	-	-
CCOC(=O)c1ccc(NC(=S)Nc2ccc(C)cc2)cc1	-	-	-	-	-	-
COc1ccc([N+](=O)[O-])cc1NC(=S)NC(NC(=O)Cc1ccc(OC)c(OC)c1)C(Cl)(Cl)Cl (stereo not drawn)	-	-92.5	-	-	-	-
Fc1ccc(-c2nc(-c3c[nH]c4ccccc34)cs2)cc1	-	.	.	.	?	.
COc1ccc(CNC(=O)CCc2nnc3n(CC(C)C)c(=O)c4ccccc4n23)cc1	.	.	-	.	.	.
C=CCOc1cccc(C(=O)/C=C2/C(=O)Nc3ccccc32)c1	-	-	-	?	?	5.8µM
O=C(C[n+]1ccccc1)Nc1ccccc1C(F)(F)F	-	-	-	-	-	3.3µM
Cc1ccc(-c2nnc(SCC(=O)NCc3ccccc3)o2)cc1	-	.	-	.	-	.
CCOC(=O)C(Sc1nnc2c3ccccc3n(CC)c2n1)C(=O)OCC	13µM	-	-	-	?	-
Cc1ccc(CSc2nc3c(c(=O)[nH]2)C(c2cccc(F)c2F)CC(=O)N3)cc1 (stereo not drawn)	-	.	-	.	-	.
Cc1ccc(NC(=O)Cn2c(=O)n(CCC(C)C)c(=O)c3cccnc32)cc1C	-	.	-	.	-	.
CC1CCN(c2nc3c(c(=O)[nH]c(=O)n3C)n2CC(C)CSc2nnnn2-c2ccccc2)CC1 (stereo not drawn)	3.7µM	-	-	-	-	-
Cn1c2ccc(F)cc2c2ncn(Cc3ccco3)c(=O)c21	4.1µM	-	-	-	-	?
CCCCn1nnnc1C(c1ccnc2ccccc12)N1CCN(C/C=C/c2ccccc2)CC1 (stereo not drawn)	-	-	-	.	-	.
CC(C)(C)NC(=O)N1CCN(S(=O)(=O)c2ccc3c(c2)CCC3)CC1	-	-	-	-	-	-
SMILES	KB-V1 MDR tox	D3 antag	D3 ag	SW480 rerep	KB-3-1 tox	MCF10A rereplic
Cc1ccc2[nH]c(=O)c3cc(C(=O)N(C)c4ccc(C)c(C)c4)sc3c2c1	-	-	-	15µM	-	4.1µM
COc1ccc(-c2cnc(C(O)c3ccc(CN4CCCCC4)cc3)[nH]2)cc1 (stereo not drawn)	-	?	-	.	-	.
Cc1ccc(Nc2nc(N)c([N+](=O)[O-])c(N3CCC(C)CC3)n2)cc1C	23µM	-	-	?	?	-
CCN(CCC(=O)Nc1ccc(Br)c(C)c1)Cc1ccccc1	?	-82	-	-	?	-
CCOc1ccc(C2C(C(=O)OC)=CN(CCOC)C=C2C(=O)OC)cc1	?	-	-	?	-	-
Cc1csc(NC(=O)/C=C/c2ccc3c(c2)OCO3)n1	?	-	-	-	?	18.4µM
FC(F)(F)c1cccc(Cn2nnnc2-c2ccc(Cl)cc2)c1	14.6µM	-	-	-	?	-
COc1cc(C=C(c2nc3ccccc3s2)c2nc3ccccc3s2)cc(OC)c1O	?	-	-	?	-	?
COc1ccc(OC)c(NC(=O)CSc2cn(CC(=O)N3CCOCC3)c3ccccc23)c1	.	.	-	.	.	.
O=C(C[n+]1ccc(C(=O)c2ccccc2)cc1)Nc1cccc([N+](=O)[O-])c1	-	-94.7	-	.	-	.
CSCC[C@H](NC(=O)c1ccc(Cl)c(S(=O)(=O)N2CCCC2)c1)c1nc2ccccc2[nH]1	-	-52.0	-	?	-	-
Cc1ccccc1Cn1c2ccccc2c2cnn(CC(=O)NCC(C)c3ccccc3)c(=O)c21 (stereo not drawn)	-	.	-	.	-	.
COc1ccc(C(=O)Nc2ccccc2-c2ccccc2)cc1Cl	-	-	-	-	-	-
Nc1nc2ccc(Cl)cc2cc1C(=O)NCCc1c[nH]c2ccccc12	-	-	-	.	9.2µM	.
Cc1nc2c3cc(Cl)ccc3n(CCN3CCCCC3)c2s1	-	-	-	15µM	-	18µM
CC(C)CCNC(=S)Nc1ccc(Br)cc1	18.4µM	-	-	-	?	?
Cc1ccc(Cl)cc1N1CCN(CCNC(=O)Nc2ccc(Cl)cc2)CC1	-	.	-	.	-	.
NCc1cc2c3c(c1)CCCN3CCC2	-	-65	-	-	-	?
CC1(C(=O)NCc2ccco2)Cc2c(-c3cccc(C(F)(F)F)c3)ccnc2O1 (stereo not drawn)	?	-	-	.	6.5µM	.
O=c1[nH]c2ccccc2nc1/C=C/c1ccc(Cl)cc1	-	-	-	21µM	-	18µM
CC(=O)Oc1ccccc1/C=C/c1ccc2ccccc2[n+]1C	-	-	-	-	-	?
Cc1cc(C)c(Cn2c3ccccc3c3cnn(CC(=O)N4CCCCCC4)c(=O)c32)c(C)c1	-	.	-	.	-	.
COc1ccc(C(=O)Oc2ccc3ccc(=O)oc3c2)cc1	-	-	-	-	-	-
CCOC(=O)c1c(C)c(-c2ccccc2)n(CC(=O)Nc2cc(C)ccc2OC)c1C	-	.	-	.	-	.
O=C(CSc1nccn1Cc1ccc(Cl)cc1)NC1CCCC1	.	.	-	.	.	.
Cc1nc(N)nc(N)c1-c1ccc(Cl)c(Cl)c1	-	-	-	-	?	-
O=C1c2ccccc2NC(c2ccc(-c3ccc(F)cc3)o2)N1O (stereo not drawn)	-	.	.	?	?	?
C=CCOc1c(CNc2ccc3[nH]c(=O)[nH]c3c2)cccc1OC	?	-	-	-	-	-
